Compounds with a hit are over-represented: about 31% of the library has one in this group of screens.
CYP2C9 inhib: blocks human cytochrome P450 2C9. P11712. CYP2C9 Supersomes, luciferin-H conversion, luminescence. inhibition, % at 5 µM. 96,000 compounds, 20% hits. AID 777;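 active = blocking of liver enzyme CYP2C9 beyond about 50% at 5 µM, limit read from the data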
CYP2C9 activ: CYP2C9 (human) activation | P11712 | activation factor at 5 µM | 96,000 compounds, 1.4% hits | recombinant CYP2C9, luciferin-H conversion, luminescence; active compounds read high; factor 1 = untreated enzyme, 0 = blocked;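 active = activation factor of 2 or more for CYP2C9 at a 5 µM dose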;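 also: 0 = sulfaphenazole-blocked wells and 1 = vehicle-only wells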
CYP2C19 activ: activators of human cytochrome P450 2C19. P33261. recombinant CYP2C19, luciferin-H EGE luminescence; active compounds read high; 0 = fully inhibited enzyme, 1 = untreated enzyme. activation factor at 5 µM. 96,000 tested, under 10 active. AID 1025;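 active = activation factor of at least 2 at 5 µM in the primary screen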;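 also: 0 = wells with 2.5 mM tranylcypromine and 1 = vehicle-only wells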
PLAP activator: activates human placental alkaline phosphatase; activation fold at 20 µM; P05187; purified PLAP enzyme, luminescent substrate read-out; active compounds read high; 96,000 compounds, 1.2% hits; in the data active = activation fold above about 2
Target sequence (P05187 whole entry, looked up): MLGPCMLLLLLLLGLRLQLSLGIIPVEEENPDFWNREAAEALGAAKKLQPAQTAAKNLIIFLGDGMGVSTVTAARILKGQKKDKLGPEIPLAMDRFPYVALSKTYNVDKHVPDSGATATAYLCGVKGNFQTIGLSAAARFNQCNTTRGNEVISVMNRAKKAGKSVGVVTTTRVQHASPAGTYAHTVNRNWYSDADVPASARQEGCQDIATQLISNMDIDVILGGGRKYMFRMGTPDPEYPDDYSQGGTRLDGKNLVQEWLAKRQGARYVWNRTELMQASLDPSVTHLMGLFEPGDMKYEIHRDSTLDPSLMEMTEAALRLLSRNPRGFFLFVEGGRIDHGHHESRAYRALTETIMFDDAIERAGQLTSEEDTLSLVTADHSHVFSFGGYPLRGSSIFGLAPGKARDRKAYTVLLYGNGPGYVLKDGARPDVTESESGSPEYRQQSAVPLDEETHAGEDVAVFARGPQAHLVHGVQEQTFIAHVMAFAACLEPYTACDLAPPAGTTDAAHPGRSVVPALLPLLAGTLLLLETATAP
CYP2C19 inh: blocks human cytochrome P450 2C19. P33261. CYP2C19 Supersomes, luciferin-H EGE luminescence, 30 min. inhibition, % at 5 µM. 96,000 compounds, 21% hits;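 active = CYP2C19 inhibition above a set limit at 5 µM in the primary screen, cut at about 50% in these data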;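 also: plate controls were negative control wells for no effect and 2.5 mM tranylcypromine positive control for full effect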
The depositor's hits bear a star; ! = a repeat was not active.

SMILES	CYP2C9 inhib	CYP2C9 activ	CYP2C19 activ	PLAP activator	CYP2C19 inh
CCOC(=O)c1nnn(-c2nn3nnnc3c3ccccc23)c1C	55*	0.4	1.1	1.1	-11
CCOC(=O)c1ccc(COc2nc3ccccc3nc2-c2ccccc2NC(C)=O)o1	29	0.7	0.7	0.9	26
O=C(NCCc1ccccc1)C1CCCN(S(=O)(=O)c2cccnc2)C1 (stereo not drawn)	16	0.8	0.9	1	12
CC(=O)c1ncnn1CC(=O)c1ccc(Cl)cc1Cl	32	0.7	0.4	1.4	61*
CCCCc1nn(-c2cc(Cl)ccc2OC)c2c1C(=O)CCC2	92*	0.1	0	1.7	97*
COCCn1nnnc1C(C(C)C)N1CCN(C(=O)c2ccco2)CC1 (stereo not drawn)	-10	1.1	1	0.8	4
Cc1ccc(OCCn2c(C)c(/C=N/n3cnnc3)c3ccccc32)cc1	89*	0.1	0.1	1.1	86*
COC(=O)c1ccc(CNC(=O)COc2ccccc2Br)o1	2	1	0.3	1.1	71*
COC(=O)c1ccc(CSc2nc3ccc(Cl)cc3[nH]2)o1	80*	0.2	0.5	1.7	54*
Cc1cc(NC(=O)C2CC(c3ccc(F)cc3)=NO2)no1 (stereo not drawn)	23	0.8	0.6	1	43
Nc1cc(=O)[nH]c(SCc2cccc(Cl)c2)n1	-13	1.1	1.1	1	-10
Cc1noc(C)c1CSc1nnc(-c2ccncc2)n1-c1ccc(Cl)c(Cl)c1	59*	0.4	0.2	1.7	84*
COc1cc(OC)cc(C(=O)N/N=C/c2ccc(OC)c(COc3ccc4ccccc4c3)c2)c1	4	1	0.9	1	7
N#C/C(=C\c1ccc(Cl)cc1)c1nc2ncccc2[nH]1	61*	0.4	0.9	1.2	15
Cc1cc2c(=O)n(NC(N)=O)c(C)nc2s1	9	0.9	1	0.9	2
O/N=C/c1ccccc1OCc1ccc(Cl)cc1	69*	0.3	0.5	0.6	52*
CCCOC(=O)C1C2C=CC(C3CC23)C1C(=O)OCC(=O)c1ccccc1 (stereo not drawn)	73*	0.3	0.1	1.3	91*
CC1(C)Cc2c(c(=S)nc(-c3ccccc3)n2CCO)CO1	-22	1.2	0.9	1.2	8
CC(C)C(C(=O)Nc1cccnc1)N1C(=O)c2ccccc2C1=O (stereo not drawn)	63*	0.4	0.7	0.9	30
Cc1cccc(OCc2nc(C#N)c(NCCN(C)C)o2)c1	-2	1	0.9	1	8
CCc1ccc(CN2CC(C(=O)O)CC2=O)cc1 (stereo not drawn)	-19	1.2	0.6	1.1	43
Cc1ccc(C2C(C#N)=C(N)Oc3c2c(=O)n(C)c(=O)n3C)cc1 (stereo not drawn)	56*	0.4	0.8	0.9	17
CC1(C)CC(OC(=O)c2ccco2)CC(C)(C)N1O	19	0.8	0.9	1	7
Cc1nnc(OCc2nc3ccccc3n2C)c2ccccc12	59*	0.4	0.6	1	38
Cc1nn(-c2ccccc2)c(Cl)c1C(=O)Nc1c(C)n(C)n(-c2ccccc2)c1=O	8	0.9	1	1.4	-3
SMILES	CYP2C9 inhib	CYP2C9 activ	CYP2C19 activ	PLAP activator	CYP2C19 inh
CCCNC(=O)NC(=O)CSc1ncc(C(F)(F)F)cc1Cl	-6	1.1	0.3	0.7	70*
CC(C)CNC(=O)c1cccc(NC(=O)c2ccco2)c1	6	0.9	1	0.7	-4
O/N=C1\CCCc2nnc3c(c21)CCCC3	-193	2.9*	1	1	1
CC1CN(S(=O)(=O)c2cccc(C(=O)OCc3cc(=O)oc4cc(O)ccc34)c2)CC(C)O1 (stereo not drawn)	83*	0.2	0.3	1.5	69*
CC(=O)Nc1cc(S(=O)(=O)Nc2ccc(C)cc2)c(C)cc1C	19	0.8	0.9	0.9	13
CC(=O)Nc1ccc(S(=O)(=O)N2CCN(C(C)CCc3ccccc3)CC2)cc1 (stereo not drawn)	56*	0.4	0.5	1.7	50
CCN(CC)C(=O)CSc1nc2sc(C)c(C)c2c(=O)[nH]1	21	0.8	0.9	1.1	6
CCOC(=O)N1CCN(CCC(=O)Nc2cccc(Br)c2)CC1	58*!	0.4	0.3	1.5	65*!
O=C(NCCN1CCOCC1)c1csc2c1CCCC2	-12	1.1	1.1	1.3	-9
CCCCC1(C)Cc2ccccc2C(=S)N1 (stereo not drawn)	7	0.9	0.7	0.9	30
COc1ccc(C(=O)NCc2nnc(SCC(=O)N3CCCCC3)o2)cc1OC	22	0.8	0.7	1	33
O=C(/C=C/c1ccccc1)NC(NC(=S)Nc1cccc(Cl)c1)C(Cl)(Cl)Cl (stereo not drawn)	77*	0.2	1	0.9	1
O=C(NNC(=O)c1cccnc1)Nc1cccc2ccccc12	3	1	0.9	1.5	11
CCCOc1c(OC)cccc1C1CC(=O)Nc2cc3c(cc21)OCO3 (stereo not drawn)	52*	0.5	0	1.1	96*
CCNC(=O)c1oc2c(c1C)C(=O)CC(C)(C)C2	13	0.9	0.9	0.8	12
O=C(CN1CCN(c2ccccc2)CC1)N1CCN(c2ccccc2)CC1	38	0.6	0.7	1.6	26
C=CCNC(=O)C1CCN(c2c([N+](=O)[O-])cc(C(F)(F)F)cc2[N+](=O)[O-])CC1	22	0.8	0.9	0.9	14
COc1ccc(/C=N/NC(=O)C(=O)N2CCN(c3ccccc3OC)CC2)cc1	36	0.6	0.9	1.5	7
CCOc1ccc(OCc2ccc(C(=O)OCc3ccccn3)o2)cc1	55*	0.4	0.5	1.6	50*
Cc1ccc(OCCNC(=O)c2cc(-n3cnnc3)ccc2Cl)cc1C	6	0.9	0.6	1.2	45
Cc1nn(Cc2c(F)c(F)c(F)c(F)c2F)c(C)c1NC(=O)c1ccc(COc2ccc(F)cc2)o1	17	0.8	0.6	1	40

Source: PubChem BioAssay
